Assay outcomes deposited in PubChem BioAssay by National Center for Advancing Translational Sciences (NCATS).
Shown are actives, neighbours in structure and some others; about 4.6% of the full set was active somewhere.
Marburg entry inh = inhibitors of Marburg virus binding or cell entry | Marburg virus pseudotyped entry inhibition, cell reporter | Potency, µM (titrated, usually from 37.8 µM), most hits filed as inhibitors | 300,000 compounds, 1.8% hits; calls by dose curve; tested in HEK293 cells
VACV Venus inh = inhibitors of vaccinia virus (Venus reporter) | Vaccinia virus Venus reporter expression, fluorescence | Potency, µM (doses to about 36.5 µM), usual class: inhibitors | 330,000 compounds, 0.46% hits | AID 720580; calls by dose curve; tested in A549 cells; further: nearly all actives have a fitted effect of over 30% in size
Lassa entry inh = blocks Lassa virus binding to or entry into cells | Lassa virus pseudotype entry inhibition, cell reporter | Potency, µM (top dose mostly 37.9 µM), actives largely listed as inhibitors | 300,000 compounds, 1.2% hits; calls by dose curve; tested in HEK293 cells; further: nearly all actives have a fitted effect of over 50% in size
Vaccinia mCherry = vaccinia inhibition (mCherry reporter); Vaccinia virus mCherry reporter infection, fluorescence; Potency, µM (series often up to 36.5 µM), usual class: inhibitors; 310,000 compounds, 0.63% hits; AID 720579; calls by dose curve; tested in A549 cells; further: nearly all actives have a fitted effect of over 35% in size
HCV inhibitor = inhibitors of hepatitis C virus infection. Huh7.5.1 HCVcc-Cre infection, luciferase reporter, 44 h. 340,000 compounds, 3.4% hits. Potency, µM (highest dose often 41.8 µM), actives largely listed as inhibitors; active means well fitted inhibition curve with a large enough effect; inconclusive means small, poorly fitted or top-dose-only effect, or another doubt; inactive means no such curve, though single readings can be large or run the other way
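Reporter virus HCVcc-Cre (~0.5 moi) infects cells exposed to compound; seeding density 1,000 cells/well with 4 h settling beforehand. Luminescence, 15 sec read, taken 44 h post-infection following a 15 min RT substrate incubation.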
Of the large screens only hits and unclear results are named; the others gave an inactive call.

c1cnc2[nH]ccc2c1	none (no result: Marburg entry inh, Lassa entry inh, HCV inhibitor)
O=C(O)[C@H]1CC(=O)N(Cc2cccs2)C1	none (no result: VACV Venus inh, Lassa entry inh, Vaccinia mCherry, HCV inhibitor)
CO/N=C/C(=N\Nc1ccc(OC)cc1)C(=O)c1ccc(OC)cc1	Marburg entry inh inconclusive, Lassa entry inh 11µM (no result: Vaccinia mCherry)
N#Cc1c(Br)n(C2OC(CO)C(O)C2O)c2ncnc(N)c12 (stereo unspecified)	Marburg entry inh inconclusive, VACV Venus inh 13µM, Lassa entry inh inconclusive, Vaccinia mCherry inconclusive, HCV inhibitor inconclusive
CC(C)NS(=O)(=O)c1ccc(CCC(=O)Nc2cc(Cl)ccc2Oc2ccccc2)cc1	Marburg entry inh inconclusive, VACV Venus inh inconclusive, Lassa entry inh inconclusive, HCV inhibitor 6.31µM (no result: Vaccinia mCherry)
COc1ncccc1C(=O)NC1CCCc2c1cnn2-c1cc(C)cc(C)c1 (stereo unspecified)	Marburg entry inh inconclusive
Cc1ccc(NC(=O)COC(=O)/C(=C/c2cccs2)c2cccs2)cc1S(=O)(=O)N(C)C	Marburg entry inh inconclusive, Lassa entry inh 11µM, HCV inhibitor inconclusive
COc1ccc(CNc2nc3ccccc3n2C)c(OC)c1	none
Cc1ccc(Cl)cc1N1CCN(C(=O)COc2ccc(S(=O)(=O)NC(C)C)cc2)CC1	VACV Venus inh inconclusive, Vaccinia mCherry inconclusive, HCV inhibitor 10µM (no result: Marburg entry inh, Lassa entry inh)
Cc1cc(NC(=O)CSc2nc(C(C)C)nc3c2c(=O)n(C)c(=O)n3C)no1	none (no result: Marburg entry inh, Lassa entry inh)
COC(=O)c1ccc(N2CCCCC2)c(NC(=O)c2ccco2)c1	Marburg entry inh inconclusive, HCV inhibitor 1.41µM (no result: Lassa entry inh)
Cc1ccc2cc(CN(CC3CCCO3)C(=O)NC3CCCCC3)c(=O)[nH]c2c1C (stereo unspecified)	none (no result: VACV Venus inh, Vaccinia mCherry)
Cc1cc(C)c(NC(=O)Cn2c(=O)n(CCCCC(=O)NCc3ccccc3Cl)c(=O)c3ccccc32)c(C)c1	none (no result: HCV inhibitor)
CN[C@H](C)[C@H](O)c1ccccc1	none (no result: Marburg entry inh, Lassa entry inh)
COc1cccc(CNS(=O)(=O)c2ccc3c(c2)CC(C)N3C(=O)C2CC2)c1 (stereo unspecified)	Lassa entry inh inconclusive, HCV inhibitor inconclusive
CN(C)CCNC(=O)COc1ccc(C23CC4CC(CC(C4)C2)C3)cc1	Marburg entry inh 4µM, VACV Venus inh inconclusive, Lassa entry inh inconclusive, HCV inhibitor 11µM
CC(C)C(=O)N1CCN(c2ccccc2NC(=O)c2ccc([N+](=O)[O-])o2)CC1	VACV Venus inh inconclusive, Vaccinia mCherry 11µM, HCV inhibitor inconclusive
COc1ccc(C(=O)N(c2ccccc2)c2nccc3ccccc23)cc1OC	HCV inhibitor 1.8µM (no result: Marburg entry inh, Lassa entry inh)
Cc1cc(C)n(Cc2ccc(C(=O)O)cc2)n1	none
c1ccc(Nc2nc(N3CCNCC3)nc(N3CCOCC3)n2)cc1	Marburg entry inh 11µM, Lassa entry inh 8.9µM
COc1ccc2c(c1)C(C)=CC(C)(C)N2S(=O)(=O)c1ccc(NC(C)=O)cc1	Marburg entry inh 1.1µM, VACV Venus inh inconclusive, Lassa entry inh inconclusive
COCCN(C)C(=O)c1cnn(-c2ncc3c(n2)-c2ccccc2CC3)c1C	none (no result: Marburg entry inh, Lassa entry inh, HCV inhibitor)
CCn1c2ccccc2c2cc(NC(=O)CSc3nnc(-c4cccc(OC)c4)n3N)ccc21	Marburg entry inh inconclusive, HCV inhibitor 8.9µM (no result: VACV Venus inh, Vaccinia mCherry)
COP(=O)(OC)c1ccc(NCc2cc(O)ccc2O)cc1	Marburg entry inh 4.47µM
ClCCN(CCCl)/C(=C\c1ccccc1)c1ccnc2ccccc12	none (no result: Marburg entry inh, Lassa entry inh, HCV inhibitor)
CCn1cc(CN2CCCC(CO)(Cc3ccc(F)cc3)C2)c2ccccc21 (stereo unspecified)	Marburg entry inh inconclusive, Vaccinia mCherry inconclusive
CCOC(=O)c1csc(NC(=O)c2ccc3c(c2)OCCO3)n1	Marburg entry inh inconclusive, Lassa entry inh inconclusive, HCV inhibitor 14µM
O=C(Cc1cccc2ccccc12)NCC(=O)N1CCN(Cc2cccc(C(F)(F)F)c2)CC1	HCV inhibitor 5.6µM (no result: Marburg entry inh, VACV Venus inh, Lassa entry inh, Vaccinia mCherry)
COc1ccc(NC(=O)C(C(C)C)N2Cc3ccccc3C2=O)cc1 (stereo unspecified)	none (no result: Marburg entry inh, HCV inhibitor)
Cc1nc2ccc(NS(=O)(=O)c3cccc([N+](=O)[O-])c3)cc2s1	Marburg entry inh inconclusive, HCV inhibitor 11µM
COc1cc(-c2noc(C)c2C#Cc2ccc(N)cc2)cc(OC)c1OC	VACV Venus inh inconclusive, HCV inhibitor 2.2µM (no result: Marburg entry inh, Lassa entry inh)
O=C(C1CCC(Cn2c(=O)c3sccc3n(Cc3cccc(F)c3)c2=O)CC1)N1CCCCC1 (stereo unspecified)	none (no result: Marburg entry inh, HCV inhibitor)
CN(C)CCCNS(=O)(=O)c1ccc(N2CCN(Cc3ccc4c(c3)OCO4)CC2)c([N+](=O)[O-])c1	Marburg entry inh inconclusive, Lassa entry inh inconclusive, Vaccinia mCherry inconclusive, HCV inhibitor 5.62µM
CCOc1ccc(S(=O)(=O)N2CCCCC2)cc1NC(=O)CN1C(=O)NC(C)(c2ccc(C)cc2)C1=O (stereo unspecified)	Marburg entry inh inconclusive, VACV Venus inh inconclusive, Lassa entry inh inconclusive, Vaccinia mCherry inconclusive, HCV inhibitor 10µM
COc1cc(NC(=O)c2cccs2)c(C(=O)OCC(=O)c2cc(C)n(-c3ccccc3)c2C)cc1OC	Marburg entry inh 3.5µM, Lassa entry inh inconclusive
Cc1cccc(OCCCC(=O)Nc2ccc(Cl)c(S(=O)(=O)N3CCOCC3)c2)c1	HCV inhibitor 7.94µM (no result: Marburg entry inh, VACV Venus inh, Lassa entry inh, Vaccinia mCherry)
COc1cccc(NC(=O)CN(c2cccc(F)c2)S(C)(=O)=O)c1	HCV inhibitor 8.9µM
O=C(NCc1ccccc1)C(=O)NCC(c1ccco1)S(=O)(=O)c1ccccc1 (stereo unspecified)	none (no result: Marburg entry inh, HCV inhibitor)
CN(c1cccc(NC(=O)CN(c2ccc(F)cc2)S(C)(=O)=O)c1)S(C)(=O)=O	none
NC(=S)N=Nc1c(O)[nH]c2ccc(F)cc12	VACV Venus inh 3.5µM, Vaccinia mCherry 5µM
Cc1cccc(OCCC(=O)Nc2ccc(C)c(S(=O)(=O)N3CCOCC3)c2)c1	HCV inhibitor 12.6µM (no result: Marburg entry inh, VACV Venus inh, Lassa entry inh, Vaccinia mCherry)
COc1cccc(CNC(=O)c2c(OC)cc(=O)n3c2CCN(C(=O)C2CC24CCCCC4)CC3)c1 (stereo unspecified)	none (no result: Marburg entry inh, Lassa entry inh, HCV inhibitor)
COc1ccc(S(=O)(=O)NCc2ccncc2)cc1OC	HCV inhibitor inconclusive (no result: VACV Venus inh, Vaccinia mCherry)
C/C(=N/OCO/N=C(\C)c1ccccc1)c1ccccc1	Marburg entry inh 3.55µM, Lassa entry inh inconclusive
COc1ccc(/C=C/C(O)=C2/C(=O)N(C)C3(C)CC2c2ccccc2O3)cc1 (stereo unspecified)	Marburg entry inh 8.2µM, Lassa entry inh inconclusive (no result: VACV Venus inh, Vaccinia mCherry)
COc1ccccc1CCC(=O)Nc1ccc(OC)c(S(=O)(=O)N2CCOCC2)c1	Marburg entry inh inconclusive
CCCCNc1c(-c2ccc(SC(C)CC)cc2)nc2ccccn12 (stereo unspecified)	VACV Venus inh inconclusive, HCV inhibitor 22.4µM (no result: Marburg entry inh, Lassa entry inh)
Nc1ncnc2c1nc(-c1ccccc1)n2C1OC(CO)C(O)C1O (stereo unspecified)	none (no result: Marburg entry inh, Lassa entry inh, HCV inhibitor)
